DT40 TDP1 CPT = growth inhibition of DT40 Tdp1-/-;hTDP1 cells with camptothecin (screen for TDP1 inhibitors) | chicken DT40 Tdp1-/-;hTDP1 cells + 20 nM CPT, ATP luminescence, 48 h | Potency, µM (series often up to 46.2 µM), most hits filed as inhibitors | actives 12% (n = 420,000); note: nearly all actives have a fitted effect of over 55% in size
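Chicken DT40 Tdp1-/- cells stably complemented with human TDP1 were seeded at 400 cells/well in medium containing 20 nM camptothecin, exposed to pin-transferred compounds, and grown at 37 °C for at least 48 hr. Viability was read as ATP luminescence.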
ClpP mod = qHTS Assay for Activators of ClpP | ATP-dependent Clp protease proteolytic subunit (Bacillus subtilis (strain 168)), P80244 | purified B. subtilis ClpP, FRET peptide cleavage, 20 min | Potency, µM (doses to about 57.5 µM) | actives 1.9% (n = 340,000) | AID 651965, 2013; active = well fitted falling curve with a large enough effect; inconclusive = small, poorly fitted or top-dose-only effect; inactive = no such curve, though single readings can be large or run the other way; note: the source files actives as falling curves though it sought activators and does not explain the sign; nearly all actives have a fitted effect of over 65% in size
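Buffer: 100 mM Tris/HCl pH8, 100 mM KCl, 0.05% low protease BSA, 2.5% glycerol, 0.01% Tween-20. ClpP 10 microg/mL final; 20 min RT; delta FRET normalized to ADEP and DMSO controls.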
TDP1 block = blocks human tyrosyl-DNA phosphodiesterase 1 | recombinant TDP1, AlphaScreen DNA substrate cleavage | actives 0.28% (n = 350,000) | Q9NUW8 | Potency, µM (top dose mostly 130 µM), most hits filed as inhibitors; note: nearly all actives have a fitted effect of over 40% in size
Target sequence (Q9NUW8 whole entry, looked up): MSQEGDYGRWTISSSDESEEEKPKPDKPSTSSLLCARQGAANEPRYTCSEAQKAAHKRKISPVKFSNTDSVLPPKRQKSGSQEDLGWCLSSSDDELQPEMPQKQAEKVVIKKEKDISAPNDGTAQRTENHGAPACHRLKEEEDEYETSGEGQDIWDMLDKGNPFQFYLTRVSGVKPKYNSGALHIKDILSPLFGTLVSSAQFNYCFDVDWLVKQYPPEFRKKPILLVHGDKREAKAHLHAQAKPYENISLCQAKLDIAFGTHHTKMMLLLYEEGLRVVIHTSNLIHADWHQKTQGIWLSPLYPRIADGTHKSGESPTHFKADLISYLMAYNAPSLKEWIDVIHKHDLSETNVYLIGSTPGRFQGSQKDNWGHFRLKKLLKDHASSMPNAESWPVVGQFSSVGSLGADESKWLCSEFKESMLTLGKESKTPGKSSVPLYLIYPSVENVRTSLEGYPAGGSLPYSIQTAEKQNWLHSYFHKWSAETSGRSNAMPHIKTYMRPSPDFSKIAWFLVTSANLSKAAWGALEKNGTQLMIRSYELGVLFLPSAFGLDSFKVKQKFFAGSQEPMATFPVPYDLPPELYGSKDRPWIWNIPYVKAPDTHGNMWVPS
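Recombinant E. coli-expressed Tdp1 (1 nM) preincubated with compound 15 min at RT, then 5'-biotin/3'-phosphotyrosine-FITC DNA substrate (15 nM) added for 5 min. AlphaScreen beads (10 ug/ml) added, 10 min RT; tyrosine-FITC cleavage read as signal loss.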
DT40 TDP1 no CPT = qHTS for Inhibitors of human tyrosyl-DNA phosphodiesterase 1 (TDP1): qHTS in cells in absence of CPT; DT40 Tdp1-/- hTDP1 cells, no CPT, ATP luminescence, 48 h; Potency, µM (series often up to 46.2 µM), usual class: inhibitors; actives 15% (n = 420,000); AID 686978, 2013; note: nearly all actives have a fitted effect of over 55% in size
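Growth kinetics read by CellTiter-Glo luminescence after ≥48 hr at 37 °C. Cells: DT40 Tdp1-/- stably carrying human TDP1, 400 per well, compound exposure in the absence of CPT (DMSO vehicle).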
Numbers stand for hits; 0 = inactive; ? = inconclusive; - = not tested or not shown. Hits are enriched below; roughly 17% of the tested compounds scored in any of these assays. Unless noted, calls come from the whole dose curve; as a rule, active = well fitted curve in the direction sought with a large enough effect; inconclusive = small, poorly fitted or top-dose-only effect, or another doubt; inactive = no such curve, though single readings can be large; an effect the other way counts as inactive or inconclusive.

SMILES	DT40 TDP1 CPT	ClpP mod	TDP1 block	DT40 TDP1 no CPT
O=C(c1cccc(C(F)(F)F)c1)N1CCN(CCc2ccccc2)CC1	0	0	0	0
CC(C)Sc1nnc(NC(=O)c2ccc3c(c2)OCO3)s1	0	0	0	0
COc1ccc(OCc2cc(C(=O)N3CCC(OC)CC3)no2)c2ccccc12	23.1µM	0	0	14.6µM
COCC(C)n1c(C)cc(C(=O)COC(=O)c2n[nH]c3ccccc23)c1C (centres undefined)	?	0	0	26µM
Cn1c(=O)n(C)c2cc(NS(=O)(=O)c3ccc4c(c3)CCCC4)ccc21	17.8µM	0	0	?
CCCCOCCCNC(=O)C[C@@H]1C[C@@]2(C(=O)OC)CC(C)(C)CC=C2N(Cc2ccc3c(c2)OCO3)C1=O	?	0	-	21µM
COc1ccc(Oc2nc3c(c(=O)n(C)c(=O)n3C)n2Cc2ccccc2)cc1	?	0	0	0
COc1cc(Cl)c(C)cc1NC(=O)CN1c2ccccc2S(=O)(=O)c2ccccc21	?	?	0	?
C=CCn1c(SCc2ccc(Cl)cc2)nc2c1c(=O)[nH]c(=O)n2C	?	0	0	21µM
N#CCCn1c(=O)c(-c2ccc(F)cc2)nc2cnc(N3CCOCC3)nc21	0	-	-	0
CN(Cc1ccccc1)C(=O)c1[nH]cnc1C(=O)Nc1cccc(Cl)c1	?	0	0	?
Cc1nc(Nc2ccc(Cl)cc2)c2nnn(Cc3ccccc3)c2n1	?	-	0	?
Cc1cccc(NC(=O)Cn2c(SCC(=O)NCc3ccccc3)nc3ccccc32)c1C	0	0	0	0
CCC(C)NC(=O)c1ccccc1NC(=O)CN1C(=O)c2cccc3cccc1c23 (centres undefined)	0	0	0	0
Cc1[nH]n(-c2ccccc2)c(=O)c1C(C[N+](=O)[O-])c1ccc(Cl)cc1 (centres undefined)	3.26µM	0	0	4.11µM
COc1ccc(-c2cc(C(=O)NCc3ccc(C)cc3)c3cc(C(C)C)ccc3n2)cc1	0	0	0	?
CCn1c(CSCc2ccc(Cl)cc2)n[nH]c1=S	?	-	0	8.2µM
COc1cc(NC(=O)c2ccccc2)c(OC)cc1NC(=O)CSc1[nH]c(=O)cc(C)c1C#N	3.66µM	-	0	2.31µM
COCCn1c(C)cc(C(=O)CSc2cc(C)c3ccc(OC)cc3n2)c1C	?	?	0	16µM
CCc1cccc(C)c1NC(=O)c1cc(S(=O)(=O)N2CCN(c3ccccc3)CC2)ccc1F	16.4µM	0	0	9.2µM
COc1ccc(C(=O)C(CN2CCOCC2)c2ccccc2)cc1F (centres undefined)	4.11µM	0	0	2.59µM
O=C(Nc1ccc(Cl)cc1)Nc1ccon1	18µM	0	0	15µM
Cn1ccsc1=NC(=O)c1ccc(S(C)(=O)=O)c([N+](=O)[O-])c1	4.6µM	0	0	4.6µM
Cc1nc2ccccn2c1C(=O)OCC#N	0	0	0	0
Clc1ccc(C2=Nc3cc(Cl)ccc3OC2)cc1	?	0	0	?
SMILES	DT40 TDP1 CPT	ClpP mod	TDP1 block	DT40 TDP1 no CPT
O=C(Nc1c2c(nn1-c1ccccc1)CS(=O)(=O)C2)c1ccccc1Br	0	0	0	0
O=C(Nc1cnn(C23CC4CC(CC(C4)C2)C3)c1)c1cnn2c(C(F)(F)F)cc(-c3ccco3)nc12	18.4µM	0	0	15.8µM
COc1ccc(-c2cc(=Nc3c(C)n(C)n(-c4ccccc4)c3=O)c3ccccc3o2)cc1	?	-	0	21µM
O=C(Cc1ccccc1)N/N=C/c1cc(Br)cc(Br)c1O	?	0	-	?
Cc1cccc(N2CCN(C(=O)CCCn3c(=O)[nH]c4ccsc4c3=O)CC2)c1C	21µM	0	0	?
CCN(CC)S(=O)(=O)c1ccc(N2CCN(CCOc3ccc(OC)cc3)CC2)nc1	18µM	-	0	21µM
CCOc1ccc(NC(=O)CN(C)C(=O)c2cc(-c3cccs3)nn2-c2ccccc2)cc1OCC	?	0	-	?
O=C(Nc1ccc(OC(F)F)c(Cl)c1)C(c1ccccc1)c1ccccc1	?	0	0	18.4µM
Cc1ccc(NC(=S)NC(NC(=O)c2ccco2)C(Cl)(Cl)Cl)cc1 (centres undefined)	16µM	0	0	?
Cc1ccc2cc3cc(C(=O)N(CC(=O)NC4CCCC4)c4cccc(C)c4C)sc3nc2c1	23µM	0	0	18µM
Cc1cc(=O)c2c(=O)[nH][nH]c2[nH]1	0	0	-	0
CCc1cccc(NS(=O)(=O)c2c(C)[nH]c(=O)[nH]c2=O)c1	0	0	0	0
O=C(N1CCCC1)C(F)(F)Oc1ccc(F)cc1	0	-	0	0
O=C(Nc1ccncc1)C1CCN(S(=O)(=O)c2cccc(C(F)(F)F)c2)CC1	?	0	0	?
CC(C)C(N)c1csc(NC(=O)Nc2ccccc2C(C)(C)C)n1 (centres undefined)	18.4µM	0	-	?
O=C(COC(=O)/C=C/c1cccc(Br)c1)NC1CCCC1	0	-	0	?
COc1cc(C)ccc1OC(C)C(=O)Nc1ccc(N2CCCCC2)cc1 (centres undefined)	?	0	0	13µM
Cc1cccc(NC(=O)c2cc(S(=O)(=O)N3CCc4ccccc43)cn2C)c1C	0	0	-	0
CCCC(=O)Nc1nnc2n1CCS2	0	0	0	0
O=C(/C=C\c1ccc2c(c1)OCO2)NC1CC(=O)N(c2ccccc2)C1 (centres undefined)	0	0	0	0
CCOc1cc(/C=N/NC(N)=O)cc(Br)c1OCc1ccccc1F	0	0	0	?
O=S1(=O)CC(N2CCN(Cc3ccccc3F)CC2)CN1Cc1cn(Cc2ccc(Cl)cc2)nn1 (centres undefined)	18µM	0	-	13µM
O=C(CNC1CCCCCC1)Nc1ccc(N2CCCC2)cc1	-	-	0	-
Cc1cc([N+](=O)[O-])ccc1NCc1ccco1	0	0	0	0
Cc1nc2cc(NC(=O)c3ccc(S(=O)(=O)N(C)c4ccccc4)cc3)ccc2o1	?	-	0	16.4µM
Cc1cc(C)cc(C(=O)Nn2cnnc2)c1	0	0	-	0
Cc1noc(C)c1S(=O)(=O)Nc1ccc(C(=O)Nc2ccc(OC(F)(F)F)cc2)cc1	?	0	0	?
O=C(c1ccoc1)N1CCN(c2cc(-c3ccccc3)nc3cc(-c4ccc(Br)cc4)nn23)CC1	12µM	0	-	5.8µM
C[C@@H]1O[C@H](CCc2cccc(Cl)c2)CC2=C1C(=O)OC(C)(C)O2	1.64µM	0	-	2.91µM
CCc1nc2ccccc2c(C(=O)OCC(=O)Nc2cccc(S(=O)(=O)N3CCOCC3)c2)c1C	16.4µM	0	0	18.4µM

Screening results: PubChem BioAssay, National Center for Advancing Translational Sciences (NCATS)
